ERG Ets-DNA blk – inhibitors of human ERG Ets domain-DNA interaction; AID 624246; hit rate 0.028% among 370,000; fluorescence polarization, His-ERG Ets domain / labelled DNA; Potency, µM (series often up to 76.9 µM), without a hit: at the top dose FP activity, negative = inhibition, usual class: inhibitors; active = well fitted inhibition curve with a large enough effect in the polarisation, with a control signal flat; inconclusive = small, poorly fitted or top-dose-only effect, or effect the other way, or a change in a side signal; inactive = no such curve, though single readings can be large or run the other way; the % refers to the polarisation;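 also: polarization taken with two DNA probes labelled with fluorescein and Texas red; potency is read from the fitted curve at half-maximal effect; % of control where 0% means no effect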
Target sequence (P11308 whole entry, looked up, the tested form may be a part): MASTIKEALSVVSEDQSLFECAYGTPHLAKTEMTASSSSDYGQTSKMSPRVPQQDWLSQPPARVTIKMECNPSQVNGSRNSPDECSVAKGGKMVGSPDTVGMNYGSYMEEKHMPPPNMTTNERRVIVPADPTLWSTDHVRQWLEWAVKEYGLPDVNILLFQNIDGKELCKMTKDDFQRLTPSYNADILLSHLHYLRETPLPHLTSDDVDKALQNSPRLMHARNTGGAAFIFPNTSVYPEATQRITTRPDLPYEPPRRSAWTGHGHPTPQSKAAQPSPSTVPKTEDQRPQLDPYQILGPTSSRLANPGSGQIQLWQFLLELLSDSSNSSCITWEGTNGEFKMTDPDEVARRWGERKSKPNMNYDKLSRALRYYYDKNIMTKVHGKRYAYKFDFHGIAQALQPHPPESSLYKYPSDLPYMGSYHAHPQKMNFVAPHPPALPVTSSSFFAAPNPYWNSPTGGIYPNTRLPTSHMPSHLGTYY
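His-tagged ERG Ets domain (1 uM in the protein solution; 300mM KCl, 50mM Tris-HCl, 1mM EDTA, 1mM DTT, pH 7.5) received compound, then a probe mix of 5 nM fluorescein-DNA and 100nM Texas-615-DNA. Fluorescence polarization was read for both dyes.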
VP16 counter – counter-screen for ROR gamma inhibitors: Gal4-VP16 reporter; hit rate 3.5% among 310,000; Potency, µM (top dose mostly 53.6 µM), for the others: at the highest dose activity, negative = inhibition, hits mostly inhibitors; Drosophila S2 Gal4-VP16 UAS-luciferase, luminescence, 20 h; AID 2546;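 also: Gal4-VP16 expression switched on by copper sulfate through the metallothionein promoter; potency is read from the fitted curve at half-maximal effect; % is scaled to controls: 0 for no effect and ±100 for the full control effect; nearly all actives have a fitted effect of over 50% in size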
RORg inh – inhibitors of mouse ROR gamma transcriptional activity | Drosophila S2 Gal4-RORgamma UAS-luciferase reporter, 20 h | Potency, µM (doses to about 53.6 µM), inactives show at the highest dose activity change, negative = inhibition, actives largely listed as inhibitors | hit rate 5.4% among 310,000 | AID 2551; also: potency is read from the fitted curve at half-maximal effect; % is scaled to controls: 0 for no effect and ±100 for the full control effect; nearly all actives have a fitted effect of over 60% in size
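Compounds are pin-transferred onto Drosophila Schneider cells expressing a copper-inducible Gal4–ROR gamma transactivation domain fusion. After 1 hr, copper sulfate is added to 700 uM final; luciferase is read 20 hr later.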
Giardia kill – kills Giardia lamblia; Giardia lamblia trophozoite viability; activity change, % at 7.66 µM, hits read low; hit rate 0.15% among 340,000; AID 540267; in the data active = activity change below about -80%; inconclusive = between about -30% and that limit;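 also: parasites exposed to compound for two days anaerobically before the ATP read; % is scaled to controls: 0 for no effect and ±100 for the full control effect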
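Giardia lamblia trophozoites (100 cells/well) were incubated with compounds for 48 h at 37 deg C under anaerobic conditions. Viability was read as ATP content by one-step luminescence after 15-30 min at room temperature.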
a7 integrin act – activates integrin-mediated alleviation for muscular dystrophy | alpha7betagal myoblasts, beta-gal FDG fluorescence, 48 h | Potency, µM (highest dose often 38.3 µM), without a hit: at the top dose activation, usual class: activators | hit rate 0.064% among 350,000;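 also: potency is read from the fitted curve at half-maximal effect; 100% = response of the positive control SU9516; nearly all actives have a fitted effect of over 60% in size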
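alpha7betagal+/- myoblasts (passage 13, 250/well) treated 48 h at 37C with compounds at 1:260 dilution of DMSO stock. Lysed, then beta-galactosidase activity read as FDG fluorescence (ex 480/em 540) after 30 min, with pre-read for autofluorescence.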
An asterisk follows results filed as active; ! = repeats disagree; [ ] = another dose, or the depositor's remark. This is one part of a sample in which hits are shown more often than they occur. Unless noted, calls follow the shape of the dose curve; as a rule, active = well fitted curve in the direction sought with a large enough effect; inconclusive = small, poorly fitted or top-dose-only effect, or another doubt; inactive = no such curve, though single readings can be large; an effect the other way counts as inactive or inconclusive.

How did CC(C)N(C)Cc1nnnn1CC(=O)NCCc1cccc(C(F)(F)F)c1 do in these assays?
ERG Ets-DNA blk: 8%; VP16 counter: 4%; RORg inh: 0%; Giardia kill: -1; a7 integrin act: 5%

What do the screens show for `C[C@@]12CCC3c4ccc(OC5C=CC(c6ccccc6)OC5CO)cc4CCC3C1CCC2=O` (some centres undefined)?
VP16 counter: -8%[10 µM]; RORg inh: -2%[10 µM]

How did Cc1ccc(/C=N/Nc2cc(C)nc(NCc3ccccc3)n2)cc1 do in these assays?
ERG Ets-DNA blk: 0%; VP16 counter: inconclusive; RORg inh: 20µM*; Giardia kill: -5; a7 integrin act: -55%

Results for CCOC(=O)c1sc(Nc2nc3ccc(OC)cc3s2)cc1C ?
ERG Ets-DNA blk: -1%; VP16 counter: 1%; RORg inh: inconclusive; Giardia kill: -7; a7 integrin act: -8%

Results for CCc1cc(-c2oncc2-c2ccc(OC)cc2)c(O)cc1OC ?
VP16 counter: 14µM*; RORg inh: inconclusive

How did CC(C)(C)NS(=O)(=O)c1ccc(NC(=S)NC(=O)C2CCC2)cc1 do in these assays?
ERG Ets-DNA blk: -1%; VP16 counter: -16%; RORg inh: 18µM*; Giardia kill: 27; a7 integrin act: 18%

Results for CCCCC(CC)CNC(=O)CN(C)S(=O)(=O)c1ccc2c(c1)c(=O)n(C)c(=O)n2C (centres undefined) ?
ERG Ets-DNA blk: -6%

How did O=[N+]([O-])c1c(C(Cl)Cl)nn(-c2ccccc2)c1N1CCCC1 do in these assays?
VP16 counter: inconclusive; RORg inh: 7.1µM*; Giardia kill: -17; a7 integrin act: -29%

Results for COc1cccc(/C=N/NC(=O)Cn2nc(C)c([N+](=O)[O-])c2C)c1O ?
ERG Ets-DNA blk: 10%; VP16 counter: 0.79µM*; RORg inh: 0.35µM*; Giardia kill: -12; a7 integrin act: -11%

How did O=C1C=C(N2CCOCC2)c2ccccc2C1=O do in these assays?
ERG Ets-DNA blk: 13%; VP16 counter: 3.2µM*; RORg inh: 4µM*; Giardia kill: 18; a7 integrin act: -63%

Results for C/C(=N\N=C1/NC(=O)C(C)S1)c1ccc([N+](=O)[O-])cc1 (centres undefined) ?
ERG Ets-DNA blk: 5%; VP16 counter: 5%; RORg inh: inconclusive; Giardia kill: -4; a7 integrin act: 1%

What do the screens show for `COc1ccc(Nc2ccc([N+](=O)[O-])cc2[N+](=O)[O-])cc1`?
ERG Ets-DNA blk: -1%; VP16 counter: 2%; RORg inh: 18%; Giardia kill: 3; a7 integrin act: 16%

How did CCCCSCCCNC(=S)Nc1ccccc1C do in these assays?
ERG Ets-DNA blk: 6%; VP16 counter: inconclusive; RORg inh: 2.5µM*; Giardia kill: 19; a7 integrin act: -17%

What do the screens show for `CCC1CCCCN1S(=O)(=O)c1ccc(NC(=O)c2ccncc2)cc1` (centres undefined)?
ERG Ets-DNA blk: 0%; VP16 counter: inconclusive; RORg inh: 40%; Giardia kill: 5; a7 integrin act: -40%

How did O=C(CSc1ccc(-c2cccnc2)nn1)c1ccc([N+](=O)[O-])cc1 do in these assays?
ERG Ets-DNA blk: 3%; VP16 counter: 1%; RORg inh: 1%; Giardia kill: -5; a7 integrin act: -7%

What do the screens show for `COc1cccc(NC(=S)N(CCCN2CCCC(C)C2)Cc2cccs2)c1` (centres undefined)?
ERG Ets-DNA blk: 4%; VP16 counter: 5%; RORg inh: -15%; Giardia kill: 5; a7 integrin act: -23%

Results for C=COCCNC(=S)Nc1ccccc1 ?
ERG Ets-DNA blk: inconclusive; VP16 counter: -6%; RORg inh: -1%; Giardia kill: -6; a7 integrin act: -4%

Results for CC(=O)Oc1cc2c(c(C)c1OC(C)=O)CC=C1[C@]3(C)CC[C@]4(C)CC[C@@](C)(C(=O)O)CC4[C@]3(C)CC[C@]12C (some centres undefined) ?
VP16 counter: 11µM*; RORg inh: inconclusive

What do the screens show for `C=C(C)CSc1cc(C)c(C#N)c2nc3ccccc3n12`?
ERG Ets-DNA blk: 21%; VP16 counter: 4µM*; RORg inh: inconclusive; Giardia kill: -15; a7 integrin act: -2%

How did C/C(=N\Nc1nc2ccc(Cl)cc2o1)c1ccccc1 do in these assays?
ERG Ets-DNA blk: 2%; VP16 counter: inconclusive; RORg inh: 2.5µM*; Giardia kill: inconclusive; a7 integrin act: 1%

How did Cc1cc(C)nc(SCc2ccc3nonc3c2)n1 do in these assays?
ERG Ets-DNA blk: -6%; VP16 counter: -6%; RORg inh: -1%; Giardia kill: 14; a7 integrin act: -4%

Results for CCC(C)NC(=S)N1CCN(Cc2ccccc2)CC1 (centres undefined) ?
ERG Ets-DNA blk: 0%; VP16 counter: inconclusive; RORg inh: 27%; Giardia kill: 11; a7 integrin act: 3%

What do the screens show for `CCOc1ccc(-c2nc(SCC(=O)NC3CCCC3)c(-c3ccccc3)[nH]2)cc1OC`?
ERG Ets-DNA blk: -1%

How did CCSc1nnc(NC(=O)CSc2nccn2-c2cccc(C)c2)s1 do in these assays?
ERG Ets-DNA blk: -2%; VP16 counter: inconclusive; RORg inh: 11µM*; Giardia kill: -10; a7 integrin act: -4%

What do the screens show for `Cc1ccc(SCc2cc(=O)[nH]c(Nc3nc(C)c4ccc(C)cc4n3)n2)cc1`?
ERG Ets-DNA blk: -3%; VP16 counter: -5%; RORg inh: -1%; Giardia kill: -15; a7 integrin act: -5%

What do the screens show for `COc1cccc2c1C(CO)N1C(C#N)C3CC(C(=O)O)C(C1C2)N3C` (centres undefined)?
ERG Ets-DNA blk: -37%; VP16 counter: 10µM*; RORg inh: 7.1µM*; Giardia kill: inconclusive; a7 integrin act: -40%

Results for CO/N=C\[C@@H](NS(=O)(=O)c1ccc(C)cc1)[C@H](C)/C=C\CC(=O)OC ?
VP16 counter: 8%[10 µM]; RORg inh: 8%[10 µM]

Results for Cc1ccc2c(Cl)c(C)c(N3CCCCC3)nc2n1 ?
ERG Ets-DNA blk: 5%; VP16 counter: inconclusive; RORg inh: 4µM*; Giardia kill: -20; a7 integrin act: -8%

Results for COc1ccc(CNC(=S)Nc2cc(C)ccc2C)cc1 ?
ERG Ets-DNA blk: 5%; VP16 counter: 7.1µM*; RORg inh: 7.9µM*; Giardia kill: 4; a7 integrin act: 10%

Results for CCCCCC/C(C)=C1/SC(=S)NC1=O ?
VP16 counter: -19%; RORg inh: 16µM*; Giardia kill: inconclusive; a7 integrin act: 26%

What do the screens show for `COc1cccc(C2C=C(c3ccc(Br)s3)Nc3ncnn32)c1OC` (centres undefined)?
ERG Ets-DNA blk: 10%; VP16 counter: inconclusive; RORg inh: -119%; Giardia kill: -4; a7 integrin act: 10%

High-throughput results deposited in PubChem BioAssay by National Center for Advancing Translational Sciences (NCATS).
